Screening data (PubChem)
Hits are enriched below; roughly 0.69% of the tested compounds scored in any of these assays.
Vif-APOBEC3G blk: blocks the Vif interaction with human APOBEC3G; HeLa A3G-eYFP + Vif (tagged APOBEC3G with the HIV-1 protein that degrades it), YFP fluorescence, overnight; Q9HC16; Potency, µM (top dose mostly 46.1 µM), for the others: at the top dose activity, negative = active, actives largely listed as inhibitors; AID 602310; 410,000 compounds, 0.076% hits; further: on the % scale 0 is the no-effect control and ±100 the full control effect; nearly all actives have a fitted effect of over 60% in size
Target sequence (Q9HC16 whole entry, looked up): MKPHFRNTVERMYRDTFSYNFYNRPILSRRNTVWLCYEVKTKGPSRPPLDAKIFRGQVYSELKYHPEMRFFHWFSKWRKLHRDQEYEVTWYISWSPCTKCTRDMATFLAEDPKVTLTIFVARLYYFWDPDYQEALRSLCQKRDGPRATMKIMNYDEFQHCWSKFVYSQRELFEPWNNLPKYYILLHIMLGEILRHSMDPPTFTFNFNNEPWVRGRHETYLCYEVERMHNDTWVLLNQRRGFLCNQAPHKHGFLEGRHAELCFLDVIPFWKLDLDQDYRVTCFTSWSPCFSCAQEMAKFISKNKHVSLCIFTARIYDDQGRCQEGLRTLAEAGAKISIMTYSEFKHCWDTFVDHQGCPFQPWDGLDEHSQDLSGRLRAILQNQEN
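Read-out is eYFP fluorescence (Ex 488/Em 500-530) from Vif-expressing HeLa A3G-eYFP cells; more signal means A3G escaped Vif-mediated degradation. Cells plated overnight, compound pinned in, incubated overnight at 37 deg C.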
Vif-APOBEC3F blk: blocks the Vif interaction with APOBEC3F; 390,000 compounds, 0.2% hits; HeLa A3F-eYFP + Vif (tagged APOBEC3F with the HIV-1 protein that degrades it), YFP fluorescence increase; AID 602313; Potency, µM (top dose mostly 46.1 µM), without a hit: top-dose activity, negative = active; further: % of control where 0% means no effect; nearly all actives have a fitted effect of over 65% in size
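Fluorescence increase (Ex 488/Em 500-530) after overnight compound treatment at 37 deg C flags inhibition of Vif-driven A3F-eYFP loss in stable HeLa A3F-eYFP/Vif cells seeded overnight beforehand.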
PINK1 expr mod: changes PINK1 expression; PINK1 immunofluorescence, high-content cytometry, 24 h; Potency, µM (titrated, usually from 76.6 µM), for inactives: at the top dose activation (PINK1 increase), actives largely listed as activators; 410,000 compounds, 0.2% hits; active means well fitted activation curve with a large enough effect; inconclusive means small, poorly fitted or top-dose-only effect; cell line not stated here; further: % of control where 0% means no effect; nearly all actives have a fitted effect of over 65% in size
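A stable cell line was treated with compounds at 5 concentrations for 24 hours, with CCCP as control. PINK1 levels and mitochondrial localization were measured by immunofluorescence with mitochondrial, cell and nuclear markers after fixation, read by laser-scanning cytometry.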
FUS suppressor: FUS proteinopathy suppression in yeast; S. cerevisiae FUS-expressing, growth rescue, OD600, 24 h; Potency, µM (doses to about 76.6 µM), hits mostly activators; 390,000 compounds, 0.24% hits; AID 1347120;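 further: plate controls were DMSO vehicle for no effect and reference control for full effect; nearly all actives have a fitted effect of over 55% in size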
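Read-out: OD at 600 nm after 24hr at 30C, reporting rescue of FUS-induced yeast toxicity. Cells at OD 0.005 in galactose (2%) minimal medium; compounds tested in a dilution series; CP55940 titration from 92uM final as control.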
GRP78 ERSR act: inducers of ER stress response in human glioma cells; U87-MG GRP78 promoter luciferase reporter, 16 h; 420,000 compounds, 0.02% hits; Potency, µM, inactives show at the highest dose activation, actives largely listed as activators; further: series mostly up to about 76 µM; % of control where 0% means no effect; nearly all actives have a fitted effect of over 35% in size
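Stably transfected U87-MG human glioma cells carrying a GRP78-based luminescent sensor were seeded at 1000 cells/well, pin-dosed with compounds and incubated 16 h. Luciferase reagent was then added, and end-point luminescence was read after 10 min at room temperature.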
Abeta rescue: restores growth of yeast expressing A-beta42 peptide. 410,000 compounds, 0.063% hits. AID 1347071. Potency, µM (highest dose often 46.1 µM), most hits filed as activators. yeast expressing A-beta42, growth rescue, OD600, 48 h; response scale: 0% DMSO, 100% iron-clioquinol control; further: nearly all actives have a fitted effect of over 55% in size
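Yeast growth medium received pinned compounds, then yeast cells expressing toxic A-beta were added; plates incubated at 30 C for 48 hr. Growth read as absorbance at 600 nm, normalized to DMSO and equimolar FeCl3 plus clioquinol controls.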
Active calls of the source: *; i = inactive; ? = inconclusive; · = not tested or not shown; ! = repeats disagree; [ ] = another dose, or the depositor's remark. Unless noted, the call rests on the fitted dose curve; in most records, active means well fitted curve in the direction sought with a large enough effect; inconclusive means small, poorly fitted or top-dose-only effect, or another doubt; inactive means no such curve, though single readings can be large; an effect the other way counts as inactive or inconclusive. Potency means the concentration at half of the fitted maximal effect.

SMILES	Vif-APOBEC3G blk	Vif-APOBEC3F blk	PINK1 expr mod	FUS suppressor	GRP78 ERSR act	Abeta rescue
CCC[n+]1c(/C=C/c2c(OC)cc(OC)cc2OC)ccc2ccccc21	?	·	?	·	-8.2%	·
COC(=O)[C@@]1(Cc2ccc(F)cc2)[C@H]2c3cc(C(=O)N(C)C)n(CC4CC4)c3C[C@H]2CN1C(=O)c1ccccc1	·	·	1.2%	25.1µM*	·	i
COc1ccc2c(c1)CCc1cnc(-n3ncc(C(=O)NCC(C)(C)CN(C)C)c3C)nc1-2	·	·	-0.5%	·	2.0%	·
COc1ccc(NC(=O)c2sc3nc(-c4cccnc4)ccc3c2N)cc1OC	?	5.62µM*	1.8%	i	-9.3%	i
COC(=O)[C@]12CCCCC=C1N(CCc1ccc(OC)c(OC)c1)C(=O)[C@H](CC(=O)NCc1cccc(C(F)(F)F)c1)C2	·	·	·	4.47µM*	·	i
CO[C@H]1[C@H](NC(=O)c2cccs2)c2ccccc2C12CCN(Cc1cccn1-c1cccnc1)CC2	·	·	0.3%	·	-5.1%	·
COc1ccc(CN2CCC3(CC2)c2ccccc2[C@@H](NC(=O)c2ccsc2)[C@@H]3OC)cc1O	·	·	0.3%	·	-1.2%	·
Cc1ccc(NP(=O)(c2ccc(N(C)C)cc2NC(=O)c2cccs2)N2CCOCC2)cc1Cl (stereo not given)	-14.9%	-4.8%	10.6%	3.98µM*	1.4%	i
COc1cc(-c2cc(OC)c3c(C)oc(C)c3c(=O)c2)ccc1OC(=O)c1ccccc1Cl	-1.6%	-12.7%	3.1%	12.6µM*	-4.3%	i
Cc1ccccc1NS(=O)(=O)c1ccc2[nH]c3c(c2c1)CCCCC3	-1.8%	-5.3%	1.5%	35.5µM*	-2.1%	i
CCC1CN(CCNC(=O)c2ccc3c(c2)OCO3)Cc2cc(OC)ccc2O1 (stereo not given)	·	·	0.3%	·	-3.0%	·
COc1ccc(CN2CCCC(Cn3cc(C(=O)N4CCCC4)nn3)C2)c(O)c1 (stereo not given)	·	·	0.9%	·	-2.4%	·
O=c1[nH]c(=O)n(Cc2ccco2)c2c1C(C(F)(F)F)(C(F)(F)F)N=C(c1ccc(F)cc1)N2	4.3%	-2.4%	12.6µM*	i	-2.9%	i
CC(C)(C)n1ncc2c(=O)n(Cc3ccc(C(F)(F)F)cc3)cnc21	1.2%	·	·	·	-8.3%	·
O=C(NCc1ccccn1)c1cnn(-c2nccc(-c3cccs3)n2)c1C1CC1	·	·	-0.2%	·	0.5%	·
Cc1ccc(NC(=O)c2cc(S(=O)(=O)N(C)C)ccc2N2CCCC2)cc1F	-10.7%	-25.4%	-2.7%	·	31.6µM*	i
CCN1CCN(c2c(/C=C3\SC(=S)N(Cc4ccco4)C3=O)c(C)c(C#N)c(=O)n2C)CC1	?	?	16.0%	22.4µM*	-5.3%	i
COc1cccc(C2C3CN(C)CC=C3C(C#N)=C(N)C2(C#N)C#N)c1OC (stereo not given)	-9.0%	-29.2%	35.5µM*	i	-4.0%	i
O=C(Oc1ccc2ccccc2c1)c1ccco1	-2.8%	1.0%	-3.0%	i	4.1%	i
CCn1cc(C(=O)O)c(=O)c2cc(F)c(N3CCN(S(=O)(=O)c4ccc(NC(=O)OC)cc4)CC3)cc21	-4.9%	-5.3%	31.6µM*	·	-4.0%	i
Cc1cccc(Nc2nnc(SCC(=O)NC(=O)Nc3ccc4c(c3)OCCO4)s2)c1	-5.6%	-27.8%	-2.5%	i	-4.7%	i
CC(C)(C)N1C(=O)[C@H]2[C@@H](c3ccc(Br)cc3)N3C(=O)N(c4cccc(Cl)c4)C(=O)[C@@]3(Cc3ccccc3)[C@H]2C1=O	1.3%	8.7%	-0.2%	12.6µM*	-2.5%	i
CCCCN(CCC(=O)O)c1ccc(/C=C/c2ccnc3ccccc23)cc1	?	·	·	·	-10.9%	·
CSc1nc(C(=O)N2CCOc3ccc(CN4CCN(Cc5ccccn5)CC4)cc3C2)cs1	·	·	0.1%	·	-3.4%	·
O=C(Nc1cccc(Cl)c1Cl)c1ccc(-c2ccccc2)cc1	-12.9%	1.6%	11.2µM*	·	-1.7%	i
SMILES	Vif-APOBEC3G blk	Vif-APOBEC3F blk	PINK1 expr mod	FUS suppressor	GRP78 ERSR act	Abeta rescue
CN1/C(=C\C(=O)C[n+]2ccc3ccccc3c2)C(C)(C)c2ccccc21	0.8%	?	44.7µM*	i	-4.8%	i
Cc1nc2c3cc(Cl)ccc3n(CCN3CCCCC3)c2s1	-14.5%	-16.6%	3.98µM*	i	-3.7%	i
C=Nc1ccc(/C=C/c2ccnc3ccccc23)cc1	-24.4%	·	·	·	-4.8%	·
Cc1c(C(=O)Nc2ccccc2)c2ccc(C(F)(F)F)cc2n1O	-2.2%	2.3%	44.7µM*	i	-7.4%	i
C[C@@H]1CN(Cc2ccc3c(c2)CN(Cc2coc4ccccc4c2=O)CCO3)C[C@H](C)O1	·	·	0.1%	·	-0.3%	·
COc1ccccc1C(=O)Nc1cccc(N2CCC(NCc3cnn(-c4ccccc4)n3)CC2)c1	·	·	1.7%	·	-4.5%	·
O=C(N/N=C/c1ccccc1)c1ccc2c(c1)OCO2	-4.0%	0.1%	0.2%	i	-11.4%	i
Cc1ncc2c(c1CNS(=O)(=O)N(C)C)CCN(C(=O)c1ccc(F)cc1Cl)C2	·	·	-0.1%	·	-1.1%	·
CC(C)(O)C#Cc1ccc(CN2CCc3nnc(CCNC(=O)c4ccco4)n3CC2)cc1	·	·	-0.2%	·	-1.7%	·
Nc1ccccc1C=C1Cc2ccccc2C1=O	?	6.31µM*	-1.1%	i	-7.2%	i
Cc1ccc(C)c(OCc2nc3ccc(S(=O)(=O)Nc4c(C)n(C)n(-c5ccccc5)c4=O)cc3[nH]2)c1	-8.2%	2.3%	-1.6%	35.5µM*	-2.4%	i
Cc1cccc(Cn2cnc3c(cnn3C(C)(C)C)c2=O)c1	-1.7%	·	·	·	-3.9%	·
CN(C)c1ccc(/C=C(/C(=O)c2ccc(Cl)cc2Cl)n2cncn2)cc1	12.6µM*	?	4.8%	·	-5.5%	i
CCOC(=O)N1CC=C2C(C#N)=C(N)C(C#N)(C#N)[C@H](c3ccsc3)[C@H]2C1	-7.9%	-10.0%	5.5%[38.3 µM]	i	-4.1%	i
Cc1ccc(CN2CCOc3ccc(CN4CCC(O)(c5cccnc5)CC4)cc3C2)cc1C	·	·	0.5%	·	-6.2%	·
CCOC(=O)Cc1csc(NC(=O)c2csc(C)c2)n1	1.6%	-7.4%	-0.4%[38.3 µM]	i	1.0%	i
CC(=O)N/N=C/c1cc(C(C)C)cc(/C=N/NC(C)=O)c1O	?	31.6µM*	6.8%	i	-5.5%	i
C[C@H](NC(=O)[C@@H]1CSC2c3ccccc3C(=O)N21)C(=O)NC1CCCC1 (stereo not given in full)	5.01µM*	-6.6%	-0.3%	i	-2.9%	i
O=C1C(=Cc2ccccc2[N+](=O)[O-])Cc2ccccc21	?	12.6µM*	2.0%	i	-6.6%	i
